In PubChem BioAssay AID720566 (Broad Institute, 2013):
Measured potencies and affinities stand elsewhere.

These compounds were tested against Protein disulfide-isomerase A6 (Homo sapiens) (UniProt Q15084) (assay: reduced insulin turbidity driven by ERp5 (PDIA6) – biochemical, absorbance 650 nm, cherry-picked samples, dose response (AID 720566;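 note: negative values mean less insulin aggregation so ERp5 inhibition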)). Conditions: Recombinant ERp5 insulin aggregation; series mostly up to 35 µM; activity change, negative = inhibition: at the top concentration;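 active = in all runs, an absorbance decrease of 25% or more of the average positive control decrease; inconclusive = runs conflict, with both active and inactive results; inactive = all runs inactive, opposite-direction effects included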.
Protein disulfide-isomerase A6 (Homo sapiens), sequence (Q15084 whole entry, looked up): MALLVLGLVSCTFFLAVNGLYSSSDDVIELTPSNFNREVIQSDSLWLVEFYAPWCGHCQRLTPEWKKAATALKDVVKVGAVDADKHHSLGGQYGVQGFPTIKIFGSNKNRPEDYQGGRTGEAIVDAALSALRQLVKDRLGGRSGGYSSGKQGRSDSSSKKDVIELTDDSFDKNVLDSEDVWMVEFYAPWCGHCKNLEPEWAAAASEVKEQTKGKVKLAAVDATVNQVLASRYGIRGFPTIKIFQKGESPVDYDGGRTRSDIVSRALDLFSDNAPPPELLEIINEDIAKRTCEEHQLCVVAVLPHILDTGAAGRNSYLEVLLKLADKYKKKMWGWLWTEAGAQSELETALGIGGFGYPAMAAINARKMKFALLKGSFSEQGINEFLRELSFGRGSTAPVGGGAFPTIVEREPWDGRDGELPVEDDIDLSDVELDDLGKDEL

Activity change, negative = inhibition, inactive:
C[C@@H]1CN([C@H](C)CO)C(=O)c2cccc(NC(=O)Nc3ccc4c(c3)OCO4)c2O[C@H]1CN(C)Cc1ccc(Oc2ccccc2)cc1 7.45%
CCCN(C)C[C@@H]1Oc2cc(-c3ccc(F)cc3)ccc2S(=O)(=O)N([C@@H](C)CO)C[C@@H]1C 4.34%
C/C=C/c1ccc2c(c1)O[C@@H](CN(C)S(C)(=O)=O)[C@H](C)CN([C@@H](C)CO)S2(=O)=O 2.99%
CCCNC(=O)C[C@@H]1C[C@H]2c3cc(NS(C)(=O)=O)ccc3O[C@H]2[C@@H](CO)O1 -8.39%
CC(C)CC#Cc1ccc2c(c1)O[C@@H](CN(C)C(=O)c1ccccn1)[C@@H](C)CN([C@@H](C)CO)S2(=O)=O -13.4%
CCC(=O)Nc1ccc2c(c1)C(=O)N(C)[C@@H]1CC[C@@H](CC(=O)NCC3CC3)O[C@@H]1CO2 1.25%
C[C@@H]1CN([C@@H](C)CO)C(=O)c2cc(C#CC3CCCCC3)cnc2O[C@@H]1CN(C)S(=O)(=O)c1ccccc1 -8%
C[C@@H]1CCCCO[C@@H](CN(C)C(=O)CCC(F)(F)F)[C@H](C)CN([C@@H](C)CO)C(=O)c2cc(NS(=O)(=O)c3ccc(Cl)cc3)ccc2O1 5.59%
O=C(CCN1C(=O)/C(=C\c2ccccc2)SC1=S)NCCCN1CCOCC1 -1.25%
Cc1noc(C)c1NC(=O)N(C)C[C@H]1Oc2ccc(NC(=O)c3ccncc3)cc2C(=O)N([C@H](C)CO)C[C@@H]1C -1.12%
C[C@H](CO)N1C[C@H](C)[C@@H](CN(C)S(=O)(=O)c2cn(C)cn2)Oc2ccc(NC(=O)c3ccncc3)cc2CC1=O 1.49%
Cc1cc2occ(CC(=O)NNC(=O)c3ccccc3)c2cc1C -18.2%
COc1ccc(NC(=O)Nc2ccc3c(c2)C(=O)N([C@H](C)CO)C[C@H](C)[C@@H](CN(C)C(=O)C2CCCCC2)OCCCC[C@H](C)O3)cc1 10.1%
CCN(CC)S(=O)(=O)c1cc(NC(=O)c2ccc(-n3cncn3)c([N+](=O)[O-])c2)ccc1C -4.42%
CCC(=O)Nc1ccc2c(c1)OC[C@H](C)N(Cc1cccnc1)C[C@H](C)[C@H](OC)CN(C)C2=O 6.85%
C[C@@H]1CN([C@H](C)CO)C(=O)c2cccc(NC(=O)Nc3cccc4ccccc34)c2O[C@H]1CN(C)C(=O)Nc1ccc(C(F)(F)F)cc1 -10.1%
C[C@@H]1CN([C@H](C)CO)C(=O)c2cc(-c3cccc(C#N)c3)cnc2O[C@H]1CN(C)Cc1cncnc1 1.45%
C[C@@H]1CN([C@@H](C)CO)C(=O)c2cc(-c3cccc(C#N)c3)cnc2O[C@H]1CN(C)Cc1cncnc1 1.12%
CCC(=O)N(C)C[C@H]1Oc2cc(-c3ccc(C#N)cc3)ccc2S(=O)(=O)N([C@@H](C)CO)C[C@@H]1C -6.46%
COc1ccc2c3c([nH]c2c1)[C@@H](CO)N(Cc1nccs1)CC31CN(C(=O)C2CCCC2)C1 3.38%
Cc1cc(Br)cc(Br)c1OCC(=O)NNC(=O)CCC(=O)NCc1ccccc1 0.113%
C[C@@H]1CN([C@@H](C)CO)C(=O)Cc2cc(NC(=O)Nc3ccc(C(F)(F)F)cc3)ccc2O[C@@H]1CN(C)Cc1ccc(Cl)c(Cl)c1 6.89%
COCCNC(=O)C[C@@H]1C[C@H]2c3cc(NC(=O)NC4CCCC4)ccc3O[C@H]2[C@@H](CO)O1 -8.2%
O=C(C[C@@H]1C[C@H]2c3cc(NC(=O)C4CCC4)ccc3O[C@H]2[C@@H](CO)O1)NCC(F)(F)F 0.372%
Cc1ccc(S(=O)(=O)N(CC(O)CN2CCOCC2)c2cccc([N+](=O)[O-])c2)cc1 (stereo not drawn) -10.8%
C[C@@H]1CN([C@H](C)CO)C(=O)Cc2cc(NC(=O)c3ccncc3)ccc2O[C@H]1CN(C)S(=O)(=O)c1cn(C)cn1 2.41% [at 30 µM]
CO[C@H]1CN(C)C(=O)c2cc(NC(=O)CC(F)(F)F)ccc2OC[C@H](C)N(C(=O)C2CC2)C[C@@H]1C 2.98% [at 30 µM]
C[C@@H]1CN([C@@H](C)CO)C(=O)c2cc(Br)cnc2O[C@H]1CN(C)Cc1cccc(F)c1 1.25%
CCCNC(=O)C[C@H]1CC[C@@H]2[C@@H](COc3ccc(NC(=O)c4ccccc4)cc3C(=O)N2C)O1 3.57%
CN(C)C(=O)C[C@@H]1C[C@@H]2c3cc(NS(C)(=O)=O)ccc3O[C@@H]2[C@H](CO)O1 0.745%
COC(=O)[C@]1(C)N[C@H](CN(C)S(=O)(=O)c2ccc(OC(F)(F)F)cc2)[C@@H]2C(=O)N(C)C(=O)[C@@H]21 2.15%
C[C@@H]1CN([C@H](C)CO)C(=O)c2cc(C#CCN(C)C)cnc2O[C@H]1CN(C)Cc1cccc(F)c1 -4.53%
CC(=O)Nc1ccc2c(c1)C(=O)N(C)[C@H]1CC[C@H](CC(=O)NCC3CC3)O[C@@H]1CO2 1.68%
